AGP1 TOR yeast – modulators of AGP1-GFP expression in yeast TOR pathway, primary screen, cell-based, multiplex flow cytometry, S. cerevisiae, MLPCN library. GFP response vs DMSO, % at 10 µM. 320,000 compounds, 0.02% hits. 3 h; GFP as percent of DMSO wells;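 active = GFP response relative to DMSO above a set limit, near screen average plus 3 SD, cut at about 150% in these data; inconclusive = fewer than 70 cells counted for the yeast strain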;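 also: median GFP channel fluorescence of the gated AGP1 strain per well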
MEP2 TOR yeast – modulators of MEP2-GFP levels in yeast, primary screen, S. cerevisiae, multiplex flow cytometry, MLPCN library | S. cerevisiae MEP2-GFP strain, 3 h; 100% = DMSO control level | 330,000 compounds, 0.51% hits | GFP response vs DMSO, % at 10 µM;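 active = GFP response versus DMSO above a set limit, roughly screen mean plus 3 SD, cut at about 180% in these data; inconclusive = fewer than 70 cells counted for a yeast strain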;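 also: median GFP fluorescence of the barcode-gated MEP2-GFP cells per well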
RPL19A-GFP yeast – RPL19A-GFP expression modulators in yeast, primary screen, cell-based, S. cerevisiae, multiplex flow cytometry, MLPCN; S. cerevisiae RPL19A-GFP strain, 3 h; hits give low values; percent response vs DMSO, % at 10 µM; AID 2025, 2009; 330,000 compounds, 0.3% hits;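 active = percent response vs DMSO below 50%; inconclusive = fewer than 70 events counted for the yeast strain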;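 also: median channel GFP fluorescence of the barcoded RPL19A-GFP strain; ratio of sample median GFP to plate DMSO average so 100% = DMSO; lower means less RPL19A-GFP as with rapamycin TOR inhibition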
CIT2-GFP yeast – modulators of CIT2-GFP expression in yeast, primary screen, S. cerevisiae, GFP fusion, multiplex flow cytometry, MLPCN library. S. cerevisiae CIT2-GFP strain, 3 h; 100 means same as DMSO wells. GFP response vs DMSO, % at 10 µM. 320,000 compounds, 0.065% hits. AID 2029, 2009;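 active = GFP response relative to DMSO above a set limit, near the screen mean plus 3 SD, cut at about 150% in these data; inconclusive = Fewer than 70 cells measured for a yeast strain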;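 also: ratio of well median GFP fluorescence to mean of DMSO wells on the plate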
LAP4 TOR yeast – modulators of LAP4-GFP expression in yeast, primary screen, S. cerevisiae, multiplex flow cytometry, MLPCN library; 320,000 compounds, 0.34% hits; GFP response vs DMSO, % at 10 µM; 3 h; median GFP as percent of DMSO wells;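 active = GFP response vs DMSO above a set limit, about the screen mean plus 3 SD, cut at about 150% in these data; inconclusive = under 70 cell events counted for the yeast strain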
An asterisk follows results filed as active; ? = inconclusive; / = no result shown; [ ] = remark or other dose. This is a sample that favours compounds with a hit; in the whole collection about 0.93% have one here.

SMILES | AGP1 TOR yeast | MEP2 TOR yeast | RPL19A-GFP yeast | CIT2-GFP yeast | LAP4 TOR yeast
Cc1ccccc1NC(=O)C1CCN(c2cc(-c3ccccc3)nc3ncnn23)CC1 | ? | 256.5*[may fluoresce violet] | 60.0 | ? | 61.4
COc1cccc(C(=O)Nn2cnnc2)c1 | 107.9 | 94.3 | 95.7 | 95.4 | 105.3
Cc1ccc(S(=O)(=O)NCC(C)n2nc(C)cc2C)cc1 (stereo unspecified) | 84.2 | 89.2 | 87.8 | 90.4 | 77.2
O=C(COc1ncnc2cc([N+](=O)[O-])ccc12)NC1CCCCC1 | 95.9 | 96.5 | 92.6 | 97.3 | 98.3
COC(=O)c1sccc1-n1cccc1C(=O)C(=O)N1CCCC1 | 23.5 | 183.9*[may fluoresce violet] | 61.9 | ? | 86.0
COc1ccc(N2CCN(C(=O)C3CCCN(S(=O)(=O)c4ccc(C)cc4)C3)CC2)cc1 (stereo unspecified) | 131.1 | 270.3* | 73.0 | 132.4 | 136.2
O=C(O)c1ccc(S(=O)(=O)N2CCCCCC2)cc1 | 94.5 | 100.3 | 99.1 | 91.0 | 108.2
CCOc1ccc(N/C(SC)=C(/C#N)C(N)=O)cc1 | 108.3 | 105.1 | 105.8 | 103.1 | 106.2
COc1ccc(NC(=O)Cn2nnc(-c3ccccc3NC(=O)c3ccco3)n2)cc1 | 103.5 | 98.8 | 94.9 | 102.7 | 92.1
Cc1ccc([N+](=O)[O-])cc1N=C1C(=O)Nc2ccccc21 | ? | 616.5*[may fluoresce violet] | 55.3 | ? | 68.5
COc1ccc(Nc2cc(C)nc3ccc(OC)cc23)cc1 | 96.8 | 101.7 | 100.0 | 100.0 | 88.6
CCN(CC)S(=O)(=O)c1cc([N+](=O)[O-])ccc1NNC(=O)Nc1ccc(Cl)c(Cl)c1 | ? | 376.4*[may fluoresce violet] | 52.6 | ? | 114.6
O=C(Nc1c2c(nn1-c1ccccc1)CS(=O)C2)c1ccco1 (stereo unspecified) | 112.8 | 90.3 | 77.4 | 82.5 | 168.2*
O=C(CSc1ccsc1[N+](=O)[O-])NC1CCCC1 | ? | 203.8*[may fluoresce violet] | 72.4 | ? | 75.7
Cc1cccn2c(=O)c(/C=C(\C#N)C(=O)NCc3ccco3)c(N3CCCCC3)nc12 | 15.6 | 178.4*[may fluoresce violet] | 62.2 | ? | 88.7
Cc1cccc(C(=O)NNC(=O)c2cc3cc4ccccc4nc3s2)c1 | 102.0 | 140.2 | 102.8 | 102.3 | 117.7
COCCn1c(SCC(=O)NC2(C#N)CCCCC2)nc2ccccc2c1=O | 95.3 | 94.2 | 95.5 | 87.1 | 94.5
C=CCN1C(=O)[C@@H]2Cc3c([nH]c4ccccc34)C(c3ccc(O)cc3)N2C1=S (stereo partly specified) | 108.2 | 99.8 | 96.4 | 118.0 | 114.4
Cc1c(/C=N\NC(=O)C2COc3ccccc3O2)c2ccccc2n1C (stereo unspecified) | 92.7 | 90.7 | 92.8 | 76.8 | 96.8
CCCCN(CCCC)CCCOC(=O)c1ccc(N)cc1 | 90.7 | 93.0 | 79.8 | 86.6 | 183.4*
CC(C)Oc1ccc(C(=O)NC2CCSc3ccccc32)cc1 (stereo unspecified) | 97.7 | 98.5 | 98.1 | 96.7 | 95.4
O=C(Nc1nccs1)C(F)(F)C(F)(F)C(F)(F)C(=O)Nc1nccs1 | ? | ? | 31.1*[may fluoresce violet] | ? | 97.3
N/C(=N/OC(=O)c1ccccc1Cl)c1ncc([N+](=O)[O-])s1 | ? | 741.5*[may fluoresce violet] | 69.6 | ? | 124.7
O=S(=O)(Nc1ccc(Br)cc1)c1cccc2nonc12 | 115.6 | 94.7 | 79.6 | 91.2 | 152.3*
COc1ccc(C(=O)Nc2c(O)ccc3ccccc23)cc1 | 95.1 | 92.0 | 95.2 | 101.2 | 97.0
SMILES | AGP1 TOR yeast | MEP2 TOR yeast | RPL19A-GFP yeast | CIT2-GFP yeast | LAP4 TOR yeast
CCOc1cc(C=O)c(Br)cc1OC1CCCC1 | 103.7 | 104.2 | 107.5 | 117.3 | 79.7
N#CC1=C(N)OC2=C(CC/C2=C\c2ccccc2Cl)C1c1ccccc1Cl (stereo unspecified) | 98.2 | 104.9 | 109.5 | 97.8 | 96.7
CCOc1ccc2oc(C(=O)NCc3nc4ccccc4[nH]3)c(C)c2c1 | 98.4 | 101.2 | 109.8 | / | 88.8
C[n+]1cccc2c(Br)ccc([O-])c21 | 107.9 | 103.3 | 101.5 | 99.9 | 111.2
COc1ccccc1NC(=O)Cn1nnc(-c2ccccc2NC(=O)c2ccco2)n1 | 103.4 | 195.0* | 96.5 | 100.1 | 85.8
COc1ccc(/C=N/NC2=NS(=O)(=O)c3ccccc32)cc1OC(C)=O | 92.2 | 102.4 | 99.8 | 97.6 | 82.3
Cc1cccc(N2CCN(C(=O)COc3ccc4ccc(=O)oc4c3)CC2)c1C | 14.2 | 122.7 | 41.8*[may fluoresce violet] | ? | 84.0
O=C(CCCOc1ccccc1)Nc1ccccc1C(F)(F)F | 101.9 | 91.3 | 101.3 | 98.8 | 100.1
CN1CCN(CCCCOc2ccccc2C=O)CC1 | 92.6 | 104.2 | 103.4 | 79.7 | 162.8*
O=C(NCc1ccccn1)C(=O)NCC1OCCN1C(=O)c1ccc(Cl)cc1 (stereo unspecified) | 89.1 | 95.1 | 93.9 | 101.0 | 83.1
C/C(=N\NC(=O)CC#N)c1cc2ccc(O)cc2oc1=O | ? | 200.8*[may fluoresce violet] | 16.1*[may fluoresce violet] | ? | 61.1
O=C(NCC1CCCO1)c1nn2c(C(F)(F)F)cc(-c3cc(Br)cs3)nc2c1Br (stereo unspecified) | ? | 231.2*[may fluoresce violet] | 43.9*[may fluoresce violet] | ? | 66.9
COC(=O)Cc1csc(Nc2ccc(F)c(Cl)c2)n1 | 71.4 | 90.1 | 76.4 | 80.2 | 196.5*
O=C(OCC(=O)N1CCN(C(=O)c2ccco2)CC1)c1ccccc1O | 94.5 | 107.4 | 95.5 | 96.4 | /
COc1ccc(CNC(=O)c2cc3cccc(OC)c3oc2=N)cc1 | 107.6 | 84.5 | 102.2 | 100.2 | 108.0
N#C/C(=C\c1c(N2CCCCC2)nc2ccccn2c1=O)C(=O)NC1CCS(=O)(=O)C1 (stereo unspecified) | 28.3 | 260.1*[may fluoresce violet] | 53.5 | ? | 85.0
Cc1cccc(N(C(=O)Cc2cccs2)C(C(=O)NC2CCCC2)c2ccncc2)c1 (stereo unspecified) | ? | 438.3*[may fluoresce violet] | 50.2 | ? | 83.1
COc1ccc(CCNC(=O)CN(c2ccc(OC)c(OC)c2)S(C)(=O)=O)cc1 | 94.8 | 100.0 | 96.4 | 96.3 | 98.4
C/C(=N\NC(=O)c1c(Br)c(C)nn1C)c1cccc(NC(=O)c2ccccc2C)c1 | 99.7 | 102.5 | 101.2 | 94.5 | 96.1
Cc1ccccc1Oc1nc2c(C)cccn2c(=O)c1/C=C(\C#N)C(=O)NC1CCS(=O)(=O)C1 (stereo unspecified) | 107.2 | 99.0 | 97.9 | 103.8 | 130.4
CCN(c1ccccc1)S(=O)(=O)c1nnc(NC(=O)C(C)C)s1 | ? | 337.8*[may fluoresce violet] | 21.9*[may fluoresce violet] | ? | 59.6
CC1=C(C(=O)Nc2cccnc2)C(c2cccnc2)n2ncnc2N1 (stereo unspecified) | 107.0 | 104.3 | 103.3 | 107.2 | 90.7
Cn1nc(-c2ccc(Cl)cc2)nc2c(=O)n(C)c(=O)nc1-2 | 105.4 | 110.6 | 51.8 | 61.5 | 203.0*

Source: PubChem BioAssay (NMMLSC)
